# Screening results from PubChem BioAssay.
# ELG1 repair inh: inhibitors of ELG1-dependent DNA repair in HEK293T cells | HEK293T ELG1-luciferase reporter, luminescence, 16 h; DNA damage induced by 5-fluorouridine | Potency, µM (doses to about 46.1 µM), for the others: top-dose activity change, negative = inhibition, most hits filed as inhibitors | hit rate 2.3% among 330,000 | AID 504467; note: % is set by controls: 0 for no effect and ±100 for the full control effect; nearly all actives have a fitted effect of over 55% in size
#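 Overnight (16 hr) co-exposure of 2,000 cells/well to 5-fluorouridine and compound at 37 °C preceded detection. Luciferase was quantified via ONE-Glo luminescence; loss of signal denotes inhibition.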
# NPC1 prom act: activators of NPC1 promoter; Huh7 NPC1 promoter luciferase reporter, 24 h; Potency, µM (series often up to 9.22 µM), for inactives: at the top dose activation, actives largely listed as activators; hit rate 2.4% among 320,000; note: % of control where 0% means no effect; nearly all actives have a fitted effect of over 60% in size
#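 Luciferase expression driven by the NPC1 promoter was measured in stably transfected Huh7 cells after a 24 h compound incubation, using a luciferase reagent and a luminescence read.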
# ELG1 genotoxic: inducers of genotoxicity in HEK293T ELG1-luciferase cells. Potency, µM (series often up to 46 µM), inactives show at the highest dose activity change, positive = activation, most hits filed as activators. hit rate 1.3% among 330,000. AID 504466. HEK293T ELG1-luciferase reporter, luminescence, 16 h; note: % of control where 0% means no effect; nearly all actives have a fitted effect of over 60% in size
#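 After overnight (16 hr) compound treatment at 37 °C, ELG1-luciferase HEK293T cells were lysed with ONE-Glo; luminescence quantified 30 min later at room temperature.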
# FLuc modulator: inhibits or activates purified firefly luciferase, miR-21 counter-screen. P08659. purified FLuc, Km substrates, luminescence inhibition. Potency, µM (doses to about 57.5 µM), for the others: top-dose activity change, negative = inhibition, most hits filed as inhibitors. hit rate 6.9% among 360,000. AID 588342;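 note: plate controls were vehicle for no effect and reference inhibitor for full effect; nearly all actives have a fitted effect of over 55% in size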
# Target sequence (P08659 whole entry, looked up): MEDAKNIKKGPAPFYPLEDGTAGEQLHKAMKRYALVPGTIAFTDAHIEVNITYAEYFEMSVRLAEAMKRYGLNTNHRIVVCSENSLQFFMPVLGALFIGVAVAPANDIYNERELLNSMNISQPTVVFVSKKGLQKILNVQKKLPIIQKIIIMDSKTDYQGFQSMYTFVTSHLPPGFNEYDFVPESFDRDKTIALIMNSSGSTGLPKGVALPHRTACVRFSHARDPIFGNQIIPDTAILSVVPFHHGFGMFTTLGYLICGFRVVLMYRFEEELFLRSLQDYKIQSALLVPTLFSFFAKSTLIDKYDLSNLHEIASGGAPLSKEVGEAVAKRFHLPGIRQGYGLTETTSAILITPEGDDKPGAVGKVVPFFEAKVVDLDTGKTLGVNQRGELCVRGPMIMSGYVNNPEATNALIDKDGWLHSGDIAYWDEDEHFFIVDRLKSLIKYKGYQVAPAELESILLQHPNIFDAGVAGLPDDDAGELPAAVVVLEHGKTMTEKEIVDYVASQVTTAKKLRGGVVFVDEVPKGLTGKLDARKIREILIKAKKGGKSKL
#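 Biochemical qHTS of compounds, final roughly 60 µM downward over six points, against 10 nM purified firefly luciferase using Km concentrations of substrates (10 uM D-luciferin, 10 uM ATP) in Tris acetate pH 7.5 buffer; luminescence output.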
# Rab9 promoter act: activates the Rab9 promoter; Huh7 Rab9 promoter-luciferase reporter, luminescence, 24 h; Potency, µM (top dose mostly 9.22 µM), for inactives: at the top dose activation, negative = inhibition, usual class: activators; hit rate 2.8% among 320,000; AID 485297; note: % of control where 0% means no effect; nearly all actives have a fitted effect of over 60% in size
#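 Promoter activation is measured as luciferase luminescence in Huh7 cells stably transfected with a Rab9 promoter–luciferase construct, following 24 h compound exposure at 37 °C and 10 min reagent incubation at ambient temperature.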
# SMN2 splice enh: enhancers of SMN2 splice variant expression; HEK293 SMN2-luciferase splicing reporter, luminescence, 30-36 h; AID 1458; hit rate 2.8% among 210,000; Potency, µM (titrated, usually from 46.1 µM), inactives show top-dose activity change, positive = activation, hits mostly activators; note: % of control where 0% means no effect; nearly all actives have a fitted effect of over 55% in size
#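 HEK293 cells carry an SMN2 […]–luciferase reporter in which exon 7 inclusion puts luciferase in frame. Cells were plated 10-12 h before compound addition, then incubated 30-36 h at 37C. ONE-Glo luminescence was read; sodium butyrate at 4.5 mM final served as control.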
# Numbers without * were called inactive; ? = inconclusive; · = not tested or not shown. Shown are actives, neighbours in structure and some others; about 9.3% of the full set was active somewhere. Calls come from the whole dose curve; as a rule, active = well fitted curve in the direction sought with a large enough effect; inconclusive = small, poorly fitted or top-dose-only effect, or another doubt; inactive = no such curve, though single readings can be large; an effect the other way counts as inactive or inconclusive. Potency is the fitted concentration of half-maximal effect.
SMILES,ELG1 repair inh,NPC1 prom act,ELG1 genotoxic,FLuc modulator,Rab9 promoter act,SMN2 splice enh
O=C(NCCN1CCOCC1)c1cc(-c2ccc(Cl)s2)nc2ccccc12,9%,0%,20%,-1%,1%,·
COc1ccc(C(=O)/C=C/c2ccccc2C(F)(F)F)cc1,?,15%,-1%,12µM*,1%,-9%
Nc1ccc2nc(SCC(=O)c3ccccc3)sc2c1,?,1%,21%,?,11%,·
COC(=O)c1sc(NC(=O)c2ccc([N+](=O)[O-])o2)c(C#N)c1C,4.6µM*,-1%,-8%,27µM*,-9%,·
COc1cccc(-c2nc(-c3ccccc3)c(-c3ccccc3)[nH]2)c1OCC(=O)O,-1%,-1%,-5%,3%,-2%,·
Cn1c2c(c(=O)n(C)c1=O)C(NC(=O)c1cccs1)(C(F)(F)F)C(=O)N2 (stereo unspecified),4%,-3%,1%,5%,4%,-3%
N=c1ccn(Cc2cccc(Cl)c2)cc1,?,-43%,-6%,0%,-30%,-50%
Cc1ccccc1C(=O)Nc1nnc(SCC(=O)NCc2ccco2)s1,?,1.8µM*,2.9µM*,1.7µM*,1.8µM*,·
Cc1nn(C)cc1C(C)NC(=O)c1cc(COc2cccc3cnccc23)on1 (stereo unspecified),18µM*,-7%,-14%,-2%,-12%,·
COc1ccccc1C(=O)NNC(=S)NC(=O)c1cccs1,1%,-5%,3%,3%,5%,·
COc1ccc(NC(=O)Nc2ccc(Cc3ccncc3)cc2)cc1OC,-12%,2%,-5%,-20%,?,-10%
COc1ccccc1C(=O)Oc1ccc(C(C)(C)C)cc1,?,-1%,4%,6µM*,4%,-30%
CCCCS(=O)(=O)/C=C\C=C/S(=O)(=O)CCCC,8.2µM*,-35%,?,-8%,-48%,-128%
Clc1ccc(-c2nnc(C3CCCCC3)o2)cc1,?,24%,?,?,30%,27%
COc1ccc(/C=C2\SC(=S)N(CCC(=O)NCCCN3CCOCC3)C2=O)cc1,-5%,1%,0%,17µM*,-8%,·
FC(F)c1nnc2c(Cl)cc(C(F)(F)F)cn12,-10%,-7%,1%,3%,-2%,4%
N/C(=N\OC(=O)C12CC3CC(CC(C3)C1)C2)c1ccncc1,?,-3%,8%,19µM*,-1%,·
CCOC(=O)c1sc(-c2ccccc2)nc1C,?,-7%,?,13µM*,17%,9%
COc1ccc(Nc2ccnc(Nc3ccc(OC)cc3)n2)cc1,?,?,-4%,7.6µM*,?,15%
Cc1oc(C(=O)Nc2ccc(C(=O)O)cc2)cc1COc1ccccc1,?,1%,8%,11µM*,13%,-1%
O=S(=O)(NCC1CCCO1)c1ccc(-c2ccc(S(=O)(=O)NCC3CCCO3)cc2)cc1 (stereo unspecified),-8%,-30%,10%,-1%,-32%,-72%
CCc1cccc(NC(=O)c2oc3ccc4c(c3c2C)C(=O)CC(C)(C)O4)c1,·,·,·,0.85µM*,·,·
COc1ccc2c(c1OC)C(=O)OC2Nc1nc(-c2cc3ccccc3oc2=O)cs1 (stereo unspecified),?,0.89µM*,?,8.5µM*,0.45µM*,2.2µM*
Cc1ccc(Nc2nc(N)nc(COC(=O)C3=COCCO3)n2)cc1,-4%,2µM*,?,13µM*,2.8µM*,·
CN1CCc2c(sc3c2C(=O)NC(c2ccc(OC(=O)c4ccc(Cl)cc4)cc2)N3)C1 (stereo unspecified),·,·,·,-15%,·,-8%
Nc1c(C(=O)Nc2ccc(F)cc2)nnn1-c1cccc(C(F)(F)F)c1,7%,1%,-4%,-1%,-2%,-14%
COc1ccc(C)cc1NC(=O)C(OC(=O)C1CC1)c1ccccc1 (stereo unspecified),-6%,1%,-4%,-2%,3%,21%
COc1ccc(C(=O)NC(=S)N(Cc2ccccc2)Cc2ccccc2)cc1,?,-6%,-10%,-2%,-3%,-20%
